Test results from PubChem BioAssay (Tox21).
Results filed as inconclusive are left out. Unmarked numbers belong to inactive results. Calls of active or inactive are those of the source. Calls follow the shape of the dose curve; as a rule, active = well fitted cell-killing curve with a large enough effect in the repeat runs; inconclusive = weak or mixed curves, or effect the other way; inactive = flat fitted curve, though single readings scatter.

Experiment: qHTS assay to identify small molecule antagonists of the androgen receptor (AR) signaling pathway using the MDA cell line in the presence of 0.5 nM R1881 - cell viability counter screen (AID 1259242); also: nearly all actives have a fitted effect of over 45% in size
Conditions: MDA-kb2 viability, CellTiter-Fluor protease fluorescence, 16 h; series mostly up to 92.4 µM; viability change, negative = cytotoxic: at the top concentration
From the text: U.S. Tox21 Program National Center for Advancing Translational Sciences [NCATS] NIH Chemical Genomics Center [NCGC] U.S. Environmental Protection Agency [EPA] National Institutes of Environmental Health Sciences [NIEHS] National Toxicology Program [NTP] U.S. Food and Drug Administration [FDA] Tox21 Assay Overview: Androgen receptor (AR) is an important member of the nuclear receptor family. Its signaling plays a critical role in AR-dependent prostate cancer and other androgen related diseases. Considerable attention has been given in the past decades to develop methods to study and screen for the environmental chemicals that have the potential to interfere with metabolic homeostasis, reproduction, developmental and behavioral functions. Therefore AR binding assay for screening androgen antagonists can be used to identify potential endocrine disruptors. MDA-kb2 cells (from ATCC, deposited by Wilson et al.) were used to screen for AR inhibitors against Tox21 compound libraries. These cells are human breast carcinoma cells that were stably transfected with a luciferase reporter gene under control of the MMTV promoter that contains response elements for both androgen receptor (AR) and glucocorticoid receptor (GR). The current screening for identification of AR inhibitors against Tox21 libraries used lower concentration of (0.5 nM) R1881 as a stimulator. The cytotoxicity of the Tox21 compound libraries against MDA-kb2 cell line was tested by measuring live-cell protease activity using CellTiter-Fluor assay in the same wells.
Tox21 Assay Protocol Summary: MDA-kb2 cells (cells cultured without CO2) were dispensed at 3,000 cells/well in 4 uL of culture medium into white wall/solid-bottom 1536-well plates (Corning Life Sciences, Corning, NY) using a Multidrop Combi (ThermoFisher Scientific, Waltham, MA) dispenser. After the assay plates were incubated at a 37C and 0% CO2 for 5 hr, 23 nL of compounds dissolved in DMSO, positive controls or DMSO only was transferred to the assay plate by a Pintool station (Kalypsys, San Diego, CA). The transfer of compounds was followed by the addition of 1 uL of 0.5 nM (final concentration) agonist (R1881)/culture medium using a Flying Reagent Dispenser (FRD, Aurora Discovery, San Diego, CA). The plates were incubated at 37C and 0% CO2 for 16 hr. For cytotoxicity assay, 1 uL of CellTiter-Fluor reagent (Promega Corporation, Madison, WI) was added to each well using the FRD and after 30 min incubation at 37C and 0% CO2, The fluorescence intensity was measured using ViewLux plate reader (PerkinElmer, Shelton, CT).
% is scaled to controls: 0 for no effect and ±100 for the full control effect; potency is read from the fitted curve at half-maximal effect.

In the case of `CC(=O)N1CCN(c2ccc(OC[C@H]3CO[C@](Cn4ccnc4)(c4ccc(Cl)cc4Cl)O3)cc2)CC1`, the Potency is reported as 61.1 µM (active).
For `CCCCCCCC[N+](CCCCCCCC)(CCCCCCCC)CCCCCCCC`, the Potency was 9.67 µM (active).
In the case of `N=C1C=CC(=C(c2ccc(N)cc2)c2ccc(N)cc2)C=C1`, the Potency is reported as 9.69 µM (active).
For `C[C@@H](NCCCc1cccc(C(F)(F)F)c1)c1cccc2ccccc12`, the Potency was 23.7 µM (active).
With `[Cl][Au]([Cl])[Cl]` the Potency was 24.3 µM (active).
With `CCOC(=O)O[C@H](C)OC(=O)c1ccc2c(c1)cc(C(=O)NC1CCN(C(C)C)CC1)n2Cc1cc(-c2ccc(Cl)s2)on1` the Potency was 40.4 µM (active).
With `CCC(C)Nc1ccc(NC(C)CC)cc1` (stereo not given) the Potency was 24.8 µM (active).
With `CCCCCCCC/C=C\CCCCCCCCOCCO` the Potency was 20 µM (active).
With `CCCCCCOC(=O)c1ccc(O)cc1` the Potency was “inactive”.
In the case of `CC(C)(C)NC(=O)[C@@H]1C[C@@H]2CCCC[C@@H]2CN1C[C@@H](O)[C@H](Cc1ccccc1)NC(=O)[C@H](CC(N)=O)NC(=O)c1ccc2ccccc2n1`, the Potency is reported as 61.9 µM (active).

In order of rising “viability change, negative = cytotoxic” value:
1. Oc1cccc2cc3cccc(O)c3c(O)c12  -17.8%
2. CCN(Cc1cccnc1)C(=O)c1cccc(Cl)c1[C@]1(C)C(=O)N(Cc2ccc(OC)cc2OC)c2ccc(Cl)cc21  -16.4%
3. O=C(Oc1ccccc1)c1ccccc1C(=O)Oc1ccccc1  -15.9%
4. CCCCN1C(=O)[C@@H]([C@H](O)C2CCCCC2)NC(=O)C12CCN(Cc1ccc(Oc3ccc(C(=O)O)cc3)cc1)CC2  -11.4%
5. CCc1cc(Cc2cc(CC)c(N)c(CC)c2)cc(CC)c1N  -11%
6. CCOC(=O)c1nc(C(Cl)(Cl)Cl)n(-c2ccc(Cl)cc2Cl)n1  -7.35%
7. OCc1c[nH]c2ccccc12  -4.94%
8. CN(C)c1ccc(SC#N)cc1  -4.85%
9. CCC(Cl)C(Cl)C(Cl)CC(Cl)C(Cl)C(C)Cl (stereo not given)  -2.5%
10. CC(=O)S[C@@H]1CC2=CC(=O)CC[C@]2(C)[C@H]2CC[C@@]3(C)[C@@H](CC[C@@]34CCC(=O)O4)[C@H]12  -1.52%
11. CO[Si](CCCNc1ccccc1)(OC)OC  -0.36%
12. CCCCCCCCCCC=O  -0.285%
13. Oc1ccc2c(c1)-c1ccccc1C2  0.0491%
14. Nc1c(Cl)cc(Cl)cc1Cl  0.0932%
15. O=C(OCC(COC(=O)c1ccccc1)(COC(=O)c1ccccc1)COC(=O)c1ccccc1)c1ccccc1  0.271%
16. C1CCCC1  0.982%
17. CCN(C(=O)N(CC)c1ccccc1)c1ccccc1  1.32%
18. O=C(OCC1CO1)C1CCCCC1C(=O)OCC1CO1 (stereo not given)  3.95%
19. O=C(O)c1ccc(Cl)c(Cl)c1  6.46%

In order of rising “viability change, negative = cytotoxic” value:
1. Fc1ccc([C@@H]2CCNC[C@H]2COc2ccc3c(c2)OCO3)cc1  -17.8% [at 42.5 µM]
2. O=c1c(-c2ccccc2)c1-c1ccccc1  -17.4% [at 42.5 µM]
3. CCc1oc2ccccc2c1C(=O)c1cc(Br)c(O)c(Br)c1  -9.72% [at 42.5 µM]
4. C[C@@H]1C[C@H]2[C@@H]3CCC4=CC(=O)C=C[C@]4(C)[C@@]3(Cl)[C@@H](O)C[C@]2(C)[C@@]1(OC(=O)c1ccco1)C(=O)CCl  -4.05% [at 42.5 µM]
5. Cc1cccc(CN2CCN(C(c3ccccc3)c3ccc(Cl)cc3)CC2)c1 (stereo not given)  -2.19% [at 42.5 µM]
6. Nc1cc(C(F)(F)F)ccc1S  -1.58% [at 42.5 µM]
7. Cn1cc(C(=O)[C@@H]2CCc3nc[nH]c3C2)c2ccccc21  -0.432% [at 42.5 µM]
8. COC(=O)c1cc(Cl)ccc1OC  0.506% [at 42.5 µM]
9. CCCCCCCC(=O)[O-].CCCCCCCC(=O)[O-].[Zn+2]  1.58% [at 42.5 µM]
10. Cc1onc(-c2ccccc2Cl)c1C(=O)N[C@@H]1C(=O)N2[C@@H]1SC(C)(C)[C@@H]2C(=O)O  1.83% [at 42.5 µM]

`O=C(OC[C@H]1O[C@@H](OC(=O)c2cc(O)c(O)c(OC(=O)c3cc(O)c(O)c(O)c3)c2)[C@H](OC(=O)c2cc(O)c(O)c(OC(=O)c3cc(O)c(O)c(O)c3)c2)[C@@H](OC(=O)c2cc(O)c(O)c(OC(=O)c3cc(O)c(O)c(O)c3)c2)[C@@H]1OC(=O)c1cc(O)c(O)c(OC(=O)c2cc(O)c(O)c(O)c2)c1)c1cc(O)c(O)c(OC(=O)c2cc(O)c(O)c(O)c2)c1` gave a viability change, negative = cytotoxic of -18.2% [at 19 µM].
